Test [1] deals with T1, Cyclin-dependent kinase 5/CDK5 activator 1 (Homo sapiens) (UniProt Q00535+Q15078). The settings on record: at 10 µM.
Test [2] concerns the target Casein kinase I isoform delta (Homo sapiens) (UniProt P48730). The note with it: at 1 µM.
Test [3] shares this target. The note with it: at 10 µM.
For test [4], the target named is T2, CDK3/cyclin E (Homo sapiens) (UniProt P24864+O96020+Q00526). The settings on record: at 1 µM.
For test [5], the target named is T2, CDK3/cyclin E (Homo sapiens). The settings on record: at 10 µM.
The target in test [6] is T1, Cyclin-dependent kinase 5/CDK5 activator 1 (Homo sapiens). The settings on record: at 1 µM.
Test [7] shares this target. The settings on record: at 1 µM. The source holds these as a separate data set.
Test [8] has the same target. The note with it: at 10 µM. The source holds these as a separate data set.
In test [9] the target is T3, CDK6/cyclin D3 (Homo sapiens) (UniProt P30281+Q00534). The note with it: at 1 µM.
In test [10] the target is T3, CDK6/cyclin D3 (Homo sapiens). The settings on record: at 10 µM.
Test [11] concerns the target T4, Cyclin-dependent kinase 7/ cyclin H (Homo sapiens) (UniProt P51946+P50613). The note with it: at 1 µM.
The target of test [12] is T4, Cyclin-dependent kinase 7/ cyclin H (Homo sapiens). The note with it: at 10 µM.
Test [13] deals with T5, CDK9/cyclin T1 (Homo sapiens) (UniProt O60563+P50750). The settings on record: at 1 µM.
In test [14] the target is T5, CDK9/cyclin T1 (Homo sapiens). The note with it: at 10 µM.
The target of test [15] is T6, Serine/threonine-protein kinase Chk1 (Homo sapiens) (UniProt O14757).
T6 sequence (whole entry): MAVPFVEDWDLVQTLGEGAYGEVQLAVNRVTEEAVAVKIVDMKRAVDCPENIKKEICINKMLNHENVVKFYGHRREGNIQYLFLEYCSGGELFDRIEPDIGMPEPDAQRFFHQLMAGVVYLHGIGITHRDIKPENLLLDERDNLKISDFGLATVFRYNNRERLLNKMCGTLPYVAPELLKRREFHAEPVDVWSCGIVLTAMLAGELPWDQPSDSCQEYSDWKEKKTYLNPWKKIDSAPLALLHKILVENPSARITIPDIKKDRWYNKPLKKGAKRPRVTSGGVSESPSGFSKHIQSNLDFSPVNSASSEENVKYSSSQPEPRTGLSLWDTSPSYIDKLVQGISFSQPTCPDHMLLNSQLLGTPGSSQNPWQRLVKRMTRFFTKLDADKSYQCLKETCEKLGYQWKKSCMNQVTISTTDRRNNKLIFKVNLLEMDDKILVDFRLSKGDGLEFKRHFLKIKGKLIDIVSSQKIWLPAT
The settings on record: at 1 µM.

Test [16] deals with T6, Serine/threonine-protein kinase Chk1 (Homo sapiens). The settings on record: at 10 µM.
Test [17] deals with Serine/threonine-protein kinase Chk2 (Homo sapiens) (UniProt O96017). The note with it: at 1 µM.
Sequence of Serine/threonine-protein kinase Chk2 (Homo sapiens) (O96017 whole entry): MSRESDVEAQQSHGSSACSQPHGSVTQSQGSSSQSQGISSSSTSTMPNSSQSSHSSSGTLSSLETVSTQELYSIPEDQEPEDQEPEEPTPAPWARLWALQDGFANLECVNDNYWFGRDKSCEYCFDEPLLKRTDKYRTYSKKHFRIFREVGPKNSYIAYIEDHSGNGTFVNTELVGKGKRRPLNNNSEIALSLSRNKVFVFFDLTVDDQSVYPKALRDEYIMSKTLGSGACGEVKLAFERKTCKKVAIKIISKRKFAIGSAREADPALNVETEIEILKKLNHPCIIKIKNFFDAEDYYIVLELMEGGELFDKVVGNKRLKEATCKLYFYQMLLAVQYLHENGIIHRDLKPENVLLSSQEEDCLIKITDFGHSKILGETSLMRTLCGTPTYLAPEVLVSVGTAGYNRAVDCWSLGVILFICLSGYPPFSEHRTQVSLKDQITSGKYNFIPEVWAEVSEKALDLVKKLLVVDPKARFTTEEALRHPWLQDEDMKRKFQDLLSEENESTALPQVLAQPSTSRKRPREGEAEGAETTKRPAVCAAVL
Test [18] has the same target. The settings on record: at 10 µM.
Test [19] concerns the target Casein kinase I isoform gamma-1 (Homo sapiens) (UniProt Q9HCP0). The settings on record: at 1 µM.
Test [20] shares this target. The note with it: at 10 µM.

We go through 10 compounds from ChEMBL document CHEMBL2218924, “A broad activity screen in support of a chemogenomic map for kinase signalling research and drug discovery” (Biochem J, 2013).

T1 sequence (Q00535 whole entry, canonical isoform): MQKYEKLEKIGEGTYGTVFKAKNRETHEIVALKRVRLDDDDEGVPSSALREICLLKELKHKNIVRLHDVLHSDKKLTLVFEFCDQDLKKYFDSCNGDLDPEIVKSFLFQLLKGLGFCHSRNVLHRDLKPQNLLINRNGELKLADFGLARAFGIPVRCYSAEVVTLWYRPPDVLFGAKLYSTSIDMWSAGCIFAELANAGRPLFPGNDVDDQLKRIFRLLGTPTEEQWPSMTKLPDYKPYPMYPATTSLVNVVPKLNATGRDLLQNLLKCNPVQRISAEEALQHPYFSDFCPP
T1 sequence (Q15078 99-307 partner limits assumed): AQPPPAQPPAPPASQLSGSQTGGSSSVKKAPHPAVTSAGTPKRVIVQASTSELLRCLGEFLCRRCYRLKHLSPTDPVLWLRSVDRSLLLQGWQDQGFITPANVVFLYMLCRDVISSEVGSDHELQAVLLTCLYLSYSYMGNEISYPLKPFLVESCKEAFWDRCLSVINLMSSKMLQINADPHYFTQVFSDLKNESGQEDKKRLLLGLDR
Sequence of Casein kinase I isoform gamma-1 (Homo sapiens) (Q9HCP0 whole entry, looked up, canonical isoform): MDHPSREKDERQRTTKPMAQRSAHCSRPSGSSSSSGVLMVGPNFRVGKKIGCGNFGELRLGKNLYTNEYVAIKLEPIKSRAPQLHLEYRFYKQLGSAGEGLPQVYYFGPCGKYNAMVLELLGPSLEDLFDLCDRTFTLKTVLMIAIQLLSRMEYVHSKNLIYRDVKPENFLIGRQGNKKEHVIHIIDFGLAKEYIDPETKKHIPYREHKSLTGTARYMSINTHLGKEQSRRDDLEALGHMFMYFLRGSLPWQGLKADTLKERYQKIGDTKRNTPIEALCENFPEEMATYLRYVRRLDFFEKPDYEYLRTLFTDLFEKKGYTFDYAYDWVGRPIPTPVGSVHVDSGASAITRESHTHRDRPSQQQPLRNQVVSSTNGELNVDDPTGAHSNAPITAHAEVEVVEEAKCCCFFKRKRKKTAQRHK
T2 sequence (O96020 whole entry, looked up): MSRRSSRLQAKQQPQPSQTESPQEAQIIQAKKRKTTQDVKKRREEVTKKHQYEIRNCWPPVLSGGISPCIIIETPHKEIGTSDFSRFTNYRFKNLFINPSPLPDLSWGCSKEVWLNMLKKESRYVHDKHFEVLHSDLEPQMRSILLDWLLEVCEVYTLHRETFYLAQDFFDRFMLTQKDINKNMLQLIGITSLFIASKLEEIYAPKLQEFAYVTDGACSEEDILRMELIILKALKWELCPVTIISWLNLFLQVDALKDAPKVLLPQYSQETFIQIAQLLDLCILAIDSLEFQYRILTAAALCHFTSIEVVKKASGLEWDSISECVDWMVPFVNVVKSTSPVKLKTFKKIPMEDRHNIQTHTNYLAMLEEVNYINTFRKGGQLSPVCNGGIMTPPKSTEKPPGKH
T2 sequence (P24864 whole entry, looked up): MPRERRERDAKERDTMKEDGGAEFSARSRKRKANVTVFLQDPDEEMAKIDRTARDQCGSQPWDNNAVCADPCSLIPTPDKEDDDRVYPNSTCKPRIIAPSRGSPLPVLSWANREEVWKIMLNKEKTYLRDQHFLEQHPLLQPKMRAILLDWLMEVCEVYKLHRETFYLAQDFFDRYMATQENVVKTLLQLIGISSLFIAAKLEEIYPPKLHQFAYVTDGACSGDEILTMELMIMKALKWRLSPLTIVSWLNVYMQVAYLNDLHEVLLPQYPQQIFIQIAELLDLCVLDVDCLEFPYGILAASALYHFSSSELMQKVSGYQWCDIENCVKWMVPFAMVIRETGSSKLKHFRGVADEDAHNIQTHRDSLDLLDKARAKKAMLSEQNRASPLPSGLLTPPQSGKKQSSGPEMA
T2 sequence (Q00526 whole entry, looked up): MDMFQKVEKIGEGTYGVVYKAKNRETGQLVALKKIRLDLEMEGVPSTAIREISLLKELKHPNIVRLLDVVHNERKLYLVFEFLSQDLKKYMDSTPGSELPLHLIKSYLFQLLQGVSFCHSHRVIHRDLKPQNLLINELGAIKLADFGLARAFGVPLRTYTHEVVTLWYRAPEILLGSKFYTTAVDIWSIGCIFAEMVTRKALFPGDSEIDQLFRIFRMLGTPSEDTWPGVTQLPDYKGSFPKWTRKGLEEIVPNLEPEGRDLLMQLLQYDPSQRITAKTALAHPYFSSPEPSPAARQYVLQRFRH
Sequence of Casein kinase I isoform delta (Homo sapiens) (P48730 whole entry, looked up, canonical isoform): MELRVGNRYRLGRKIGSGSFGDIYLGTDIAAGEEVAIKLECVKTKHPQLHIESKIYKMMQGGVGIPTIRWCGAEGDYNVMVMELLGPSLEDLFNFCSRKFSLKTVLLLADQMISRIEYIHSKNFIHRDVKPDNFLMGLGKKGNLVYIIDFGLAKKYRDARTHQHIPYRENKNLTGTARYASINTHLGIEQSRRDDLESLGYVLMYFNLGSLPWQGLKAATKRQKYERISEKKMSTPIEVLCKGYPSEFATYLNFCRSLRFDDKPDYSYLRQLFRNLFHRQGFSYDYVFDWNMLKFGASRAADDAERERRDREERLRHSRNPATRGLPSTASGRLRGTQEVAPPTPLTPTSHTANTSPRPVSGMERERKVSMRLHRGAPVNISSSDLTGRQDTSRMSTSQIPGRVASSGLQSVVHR

`CN[C@@H]1C[C@H]2O[C@@](C)([C@@H]1OC)n1c3ccccc3c3c4c(c5c6ccccc6n2c5c31)C(=O)NC4`: the values for the residual activity in test [1], in test [2] and in [3] were 2%, 77% and 46%, respectively.

Take `C[S+]([O-])c1ccc(-c2nc(-c3ccc(F)cc3)c(-c3ccncc3)[nH]2)cc1` (stereo not given): the residual activity in test [4] stood at 108%; in test [5], 93%; in test [6], 117%; in test [1] it was 121%; in test [7] it was 120%; in test [8], 100%. Besides, the residual activity in test [9] is 116%; in [10], 111%; in test [11] it was 118%; in [12], 100%; in [13], 98%; in [14], 108%. For the same compound, the residual activity worked out at 104% in test [15]; 97% in [16]; 90% in [17]; 90% in test [18]; 119% in test [19]; 61% in [20].

As to `COC(=O)[C@@]1(O)C[C@H]2O[C@]1(C)n1c3ccccc3c3c4c(c5c6ccccc6n2c5c31)C(=O)NC4`, the residual activity in test [4] came out at 27%; in test [5], 2%; in test [6], 4%; in test [1] it was 1%; in [7], 3%; in [8], 1%. The residual activity in [9] is 15%; in [10], 4%; in [11], 55%; in [12], 16%; in test [13], 10%; in test [14], 2%. Moreover, the residual activity is 1% in [15]; -1% in test [16]; 3% in test [17]; 1% in test [18]; 93% in test [19]; 57% in test [20]. The residual activity in test [2] was 79%; in test [3], 37%.

Consider `O=C1c2ccccc2-c2nc3nnnn3nc21`, for which the residual activity in test [9] was 103%; in test [10], 101%; in [12], 129%.

Regarding `O=C1Nc2ccc3ncsc3c2/C1=C/c1c[nH]cn1`, the residual activity in test [4] is 1%; in test [5], -1%; in [6], 1%; in test [1], 0%; in [7] it was 1%; in test [8] it was -1%. Moreover, the residual activity in [9] is 10%; in [10], 4%; in test [11], 15%; in test [12], 3%; in test [13], 5%; in [14], 3%. Also, the residual activity in [15] came to 35%; in test [16], 8%; in [17], 50%; in [18], 15%; in [19] it was 70%; in [20] it was 28%. For the same compound, the residual activity in test [2] stood at 23%; in test [3], 4%.

On to `CCc1nc(-c2ccc(OC)cc2)[nH]c1-c1ccncc1`, for which the residual activity in test [4] amounted to 102%; in test [6], 101%; in [7], 109%; in [2] it was 74%; in [3] it was 37%.

Turning to `COc1ccc2c(c[n+](C)c3c4cc5c(cc4ccc23)OCO5)c1OC`, the residual activity in [5] was 85%; in test [7], 89%; in test [8], 91%; in test [10], 82%; in test [11] it was 87%; in test [15], 86%. Moreover, the residual activity is 99% in test [16]; 73% in [17]; 90% in test [18]; 80% in [19]; 71% in test [20].

For the compound `COc1cc(OC)c(/C=C2\C(=O)Nc3ccccc32)c(OC)c1`, the residual activity in test [4] amounted to 84%; in test [5], 78%; in [6], 88%; in [1], 85%; in test [7], 99%; in [8], 77%. Besides, the residual activity is 90% in test [9]; 77% in [10]; 90% in test [11]; 84% in test [12]; 94% in test [13]; 48% in test [14]. Also, the residual activity in test [15] was found to be 88%; in test [16], 81%; in test [17] it was 89%; in test [18], 78%; in test [19], 101%; in [20], 70%. For the same compound, the residual activity in [2] is 37%; in test [3], 6%.

As to `O=[N+]([O-])/C=C/c1ccc2c(c1)OCO2`, the residual activity in test [4] turned out to be 87%; in test [5] it was 88%; in [6], 97%; in test [1], 106%; in test [7], 91%; in [8] it was 96%. For the same compound, the residual activity in test [9] was 99%; in [10] it was 98%; in test [11], 81%; in test [12], 119%; in test [13], 112%; in test [14], 100%. For the same compound, the residual activity in [15] came out at 85%; in test [16], 101%; in test [17] it was 85%; in test [18] it was 85%; in test [19], 83%; in test [2], 98%. Also, the residual activity in [3] stood at 113%.

Regarding `O=C1NC(=O)c2c1c1c3ccccc3n3c1c1c2c2ccccc2n1C1CCC3O1`, the residual activity in test [4] is 46%; in test [5] it was 41%; in [6] it was 73%; in test [1] it was 86%; in [7], 75%; in test [8], 65%. For the same compound, the residual activity in test [9] is 95%; in [10], 76%; in test [13] it was 71%; in test [14], 66%; in [15] it was 25%; in test [16], 20%. Also, the residual activity turned out to be 26% in test [17], 24% in test [18], 75% in test [2] and 75% in test [3].
